# Laboratory results taken from PubChem BioAssay AID1347075 (National Center for Advancing Translational Sciences (NCATS), 2019).
# Among all 400,000 compounds or so, about 5,500 (1.4%) were called active. About 9% were inconclusive and are not listed. Calls come from the whole dose curve; as a rule, active = well fitted cell-killing curve with a large enough effect; inconclusive = small, poorly fitted or top-dose-only effect, or effect the other way; inactive = flat fitted curve, though single readings scatter. The full list was thinned out, with actives kept by preference.
# Assay: qHTS assay for MDR1-selective chemotherapeutics: Primary screen using the parental adenocarcinoma cell KB-3-1; note: nearly all actives have a fitted effect of over 60% in size
# Conditions: KB-3-1 viability, CellTiter-Glo ATP luminescence, 72 h; series mostly up to 46.1 µM; activity change, negative = cytotoxic: at the top concentration
# Outline: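 Parental KB-3-1 viability, qHTS format: 72 h compound exposure, 37 °C; CellTiter-Glo; media-only wells and DMSO plates as controls; concentration-effect fits on corrected data.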
# % is set by controls: 0 for no effect and ±100 for the full control effect; potency is the fitted concentration of half-maximal effect.
Compound,"activity change, negative = cytotoxic",Potency
CC1CCN(C(=O)c2ccc(S(=O)(=O)Cc3cc(F)ccc3F)c([N+](=O)[O-])c2)CC1,–,23.1 µM (active)
CCOC(=O)c1cc2cc(C)ccc2[nH]1,10.9% (inactive),–
Cc1ccc(Nc2ccccc2N)cc1,–,20.6 µM (active)
N#CC1=C(N)Oc2cc(O)ccc2C1C1CCCCC1 (centres undefined),0% (inactive),–
S=c1[nH]c(=S)c2n[nH]nc2[nH]1,-28.9% (inactive),–
CC(C)C(=O)Nc1cccc(NC(=O)c2ccc([N+](=O)[O-])cc2Cl)c1,1.16% (inactive),–
Cc1ccc2nc(-c3ccco3)c(Cc3cccc(Cl)c3)n2c1,-2.85% (inactive),–
COc1cc(OC)cc(C(=O)NCCc2csc3nc(-c4ccccc4F)nn23)c1,-3.67% (inactive),–
CN(NC(=O)c1ccccc1)c1nc2ccccc2nc1C(F)(F)F,–,2.91 µM (active)
O=C(CSc1nc(-c2cccc(F)c2)[nH]c1-c1ccccc1)Nc1ccc2c(c1)OCO2,1.92% (inactive),–
O=C(Cn1cnc2c(cnn2-c2ccccc2)c1=O)NCc1ccccc1,–,8.2 µM (active)
COc1cccc(N2CCN(S(=O)(=O)c3ccc4c(c3)CCCN4C(C)=O)CC2)c1,-3.09% (inactive),–
Cc1ccc(C2CCN(C(=S)Nc3cccc(Cl)c3)C2)cc1 (centres undefined),3.93% (inactive),–
O=C(CNS(=O)(=O)c1cccs1)N1CCN(c2ccccc2Cl)CC1,5.47% (inactive),–
COc1cc(C(=O)N2CCN(C(=O)COc3cccc(C)c3)CC2)cc(OC)c1OC,-6.07% (inactive),–
Cc1ccccc1CN1CCC(CNC(=O)c2cc3ccc4cccnc4c3[nH]2)CC1,-15.7% (inactive),–
O=C(Nc1ccc2nc(SCC(=O)N3CCc4ccccc43)sc2c1)c1ccccc1F,9.11% (inactive),–
CCOc1ccc(NC(=O)C(CC(C)C)N2Cc3ccccc3C2=O)cc1 (centres undefined),-18.3% (inactive),–
COc1ccc(NC(=O)CCN2CCN(CCO)CC2)cc1,10.1% (inactive),–
Cc1ccc(-c2cc(C(=O)N/N=C/C=C/c3ccccc3)n[nH]2)o1,-26.5% (inactive),–
Cc1ccc(CNC(=O)c2cc(-c3ccccc3C)n(CC3CC(c4cccc([N+](=O)[O-])c4)=NO3)n2)cc1 (centres undefined),6.56% (inactive),–
Cc1cc(-c2ccc(C)c(S(=O)(=O)N3c4ccccc4CC3C)c2)on1 (centres undefined),–,14.6 µM (active)
CCOC(=O)N1CCN(S(=O)(=O)c2ccc(C(=O)Nc3ccc(F)cc3F)cc2)CC1,–,4.61 µM (active)
CCOc1ccc(N(CC)C(=O)c2cc3c(=O)oc4ccccc4c3s2)cc1,18.5% (inactive),–
COc1ccc(S(=O)(=O)c2cn(C)c3cc(N4CCCCC4)c(F)cc3c2=O)cc1,5.2% (inactive),–

Compound,"activity change, negative = cytotoxic",Potency
CCOC(=O)c1c(C)[nH]c(C)c1C(=O)COC(=O)/C=C/c1cccc([N+](=O)[O-])c1,3.02% (inactive),–
Oc1c(C(c2ccc(F)cc2)N2CCN(Cc3ccccc3)CC2)sc2nc(-c3ccco3)nn12 (centres undefined),7.25% (inactive),–
CN(c1ccccc1)S(=O)(=O)c1ccc(NC(=O)COc2ccccc2)cc1,0% (inactive),–
Cc1ccccc1NC(=O)c1ccc(COc2ccc3c(C)cc(=O)oc3c2)cc1,4.61% (inactive),–
O=C(NCC(c1ccc(Cl)cc1)N1CCOCC1)c1ccccc1F (centres undefined),-21.3% (inactive),–
COc1ccccc1NC(=O)c1cc(C2CC2)nc2c1c(C)nn2-c1ccc(C)cc1,4.13% (inactive),–
CCN1/C(=C/c2ccc3ccc(C)cc3[n+]2CC)Sc2ccccc21,–,2.59 µM (active)
Cc1cccc(NC(=S)N2CCC(C(=O)c3ccc(F)cc3)CC2)c1,-11.4% (inactive),–
O=C(Cc1ccc([N+](=O)[O-])cc1)NCCc1ccc2c(c1)OCO2,-4.66% (inactive),–
CC(=O)c1c(C)[nH]c(C(=O)COC(=O)CCOc2ccc(C)cc2)c1C,-18.7% (inactive),–
CSc1ccc(CCNC(=O)c2cc(C)nc3c2c(C)nn3-c2cccc(F)c2)cc1,1.14% (inactive),–
Cc1ccc(OCCSc2nc(-c3cccs3)nc3cc(=O)[nH]n23)cc1Cl,-7.11% (inactive),–
Cc1ccc(S(=O)(=O)C2(S(=O)(=O)c3ccc(C)cc3)CCCC2)cc1,–,6.51 µM (active)
CC(=O)c1ccc(Oc2cc(C)nc(-n3nc(C)cc3C)n2)cc1,–,0.651 µM (active)
C=CCSC1=C(C#N)C(c2cc(Br)c(O)c(OC)c2)CC(=O)N1 (centres undefined),2.37% (inactive),–
COc1ccccc1N1CC(C(=O)Nc2ccc(S(=O)(=O)N3CCOCC3)cc2)CC1=O (centres undefined),8.27% (inactive),–
COc1cccc(NC(=O)CSc2cc(=O)n(C)c3ccc(Cl)cc23)c1,-2.78% (inactive),–
CC(=O)c1ccc(N2CCN(c3nc4c(S(=O)(=O)c5ccccc5)nnn4c4ccc(Cl)cc34)CC2)cc1,1.16% (inactive),–
COC(=O)c1cc(OCC(=O)NC2CCCc3ccccc32)cc(C(=O)OC)c1 (centres undefined),5.25% (inactive),–
CCOC(=O)c1c(C)oc2nc(C)nc(N(CC(C)C)CC(C)C)c12,3.41% (inactive),–
COc1ccc(-c2cc(C(=O)Nc3sc4c(c3C(N)=O)CCCC4)no2)cc1,15.2% (inactive),–
Cc1ccc(Cn2c(C)c3cnn(CC(=O)NCc4ccccc4)c(=O)c3c2C)cc1,–,13 µM (active)
Cc1cc(C)n2ncc(C(=O)Nc3cccc(C#N)c3)c2n1,0% [at 9.22 µM] (inactive),–
CC(=O)Nc1ccc(NC(=O)CSc2nnc3c4cc(Br)ccc4n(C)c3n2)cc1,-6.4% (inactive),–
